Results: paper PMC12136788
Numbering of substitutions follows the chain as printed. Whole data set: some 24,000 sequences, median “enrichment r” near 0.99, cut for the highest 2% near 3.7. For the sample, the highest values were picked, then their nearest neighbours and some sequences at random.

B1: 168352429_168352549_4431_CDS_ENSG00000130396_ENST00000400822|human|control|control (ssRNA)
RNA: GGGAGUUCUACAGUCCGACGAUCAAUGUACUGCAAGUCUCUGCGCUCGAUCGUGCGGGGCUGCUGCUGAGGCUGCAGCUCCCGAAUGACUGUUUCCUGUGGCCGCUGGAGUGUGGAAGGCUUUUCGGGCUUCAUCUGCUGUGCCAACAGAGGAUUGAGCAUCA
B2: chr2:201681052:201681053:+_ENSG00000082153_ENST00000409600|hu_hu|FALSE|FALSE (ssRNA)
RNA: GGGAGUUCUACAGUCCGACGAUCUUUUACUUCAUCUUCAAAACCUUUCUCCAGGUAUUUGUAGCGCCUGAUUAACUUGUUAAAAACCUGAGCAAAUGCUUGCAUGGUCUCUAGAUCUUCUUGGGCUGCAAACACGCAGACAUCCAACAGAGGAUUGAGCAUCA
B3: 5253780_5253900_1103_CDS_ENSG00000029725_ENST00000262477|human|control|control (ssRNA)
RNA: GGGAGUUCUACAGUCCGACGAUCAACUUGUCGGAGCUGUUCUGAAGUUAGCACAAUCUCCAUUCGCUGCAUGUCUCUCAUCAGUAAACGCUGAGAUUCCAGAAACUGGUCAUUGGCCUUCUGCCACGUAUGUUUUAACUGGUUCAACAGAGGAUUGAGCAUCA
B4: chr22:32879901:32879902:+_ENSG00000100225_ENST00000397426|hu_mus|hu_hu_hu_mus_False|48_98 (ssRNA)
RNA: GGGAGUUCUACAGUCCGACGAUCCUCUUCCAUACUCGCAUUAUCUUGAAUUGACUCAGCUUCAACAUUUUGACUAGGCCCUUCCAUACUGUCGUCAGUCCAGGCAUCAAAUGGGGUGGCCUGUCCUUGGGAUGAAUCAGUCCCCAACAGAGGAUUGAGCAUCA
B5: chr17:56552419:56552420:-_ENSMUSG00000013236_ENSMUST00000086828|mus_mus|mus_mus_mus_hu_False|58_78 (ssRNA)
RNA: GGGAGUUCUACAGUCCGACGAUCAAAAAAUACACUAUUUAAAAAAAAUGAAAUGUCAGAAAAAGAAGUUACACUGACACUAUUAAAAGAAAGCUGGAUUCUGGUCCCAGCCCAGUGUCCCCAGGCUGCAGAGCGGGGAGGAGCCAACAGAGGAUUGAGCAUCA
B6: chr17:56552419:56552420:-_ENSMUSG00000013236_ENSMUST00000086828|mus_mus|mus_mus_mus_hu_False|78_98 (ssRNA)
RNA: B5 RNA with U38A, U39A, C77G, C79G, A81U
B7: chr17:56552419:56552420:-_ENSMUSG00000013236_ENSMUST00000086828|mus_mus|mus_mus_mus_hu_False|78_88 (ssRNA)
RNA: B5 RNA with U48A, G49A, A50G, U53A, G54A, U55A, C56A, C77G, C79G, A81U
B8: chr17:56552419:56552420:-_ENSMUSG00000013236_ENSMUST00000086828|mus_mus|mus_mus_mus_hu_False|1_78 (ssRNA)
RNA: B5 RNA with C77G, C79G, A81U, A138C, G139A, C143G
B9: 86747786_86748123_1683_CDS_ENSMUSG00000035671_ENSMUST00000039480|mouse|control|control (ssRNA)
RNA: GGGAGUUCUACAGUCCGACGAUCGUGCUGGUAGGCCAGCUUUCGCUUCUCUGGGGCUGAGUCUGGGAAAAGAGAGUGAGGCUCCUCCUCCAGGCGACAGGCCUCCAGCAGUGCCCUGCAGAGGCAGCCAAUGGGAUCCAGGGGCAACAGAGGAUUGAGCAUCA
B10: chr11:77336104:77336105:-_ENSG00000074201_ENST00000525064|hu_mus|hu_hu_hu_mus_False|68_98 (ssRNA)
RNA: GGGAGUUCUACAGUCCGACGAUCCUCACACAUUGCUGUGAACAUUGCCUCCAAUGCUGACUUAUCACUAGGCACAAAUCGAAAUUCAGAAAUGGGUUCAACAUCAUCAUUGUCUUCCUCAUCUUCAUCAGAGAGAGGUUCUUUCAACAGAGGAUUGAGCAUCA
B11: chr16:5009651:5009652:-_ENSMUSG00000022540_ENSMUST00000023191|mus_hu|FALSE|FALSE (ssRNA)
RNA: GGGAGUUCUACAGUCCGACGAUCUGCAGGGAGACGGUGAAGUAGACCAGGGCGUCGUUGAGCCAGGGGAUCACGCACUCCACUUUGUGCACGUGGCUCACCUCCAGGCGCUGAGAGCCCCACUCGAACAUGGCCCCAGGGCUACAACAGAGGAUUGAGCAUCA
B12: 133220860_133220980_1226_CDS_ENSMUSG00000043257_ENSMUST00000062118|mouse|control|control (ssRNA)
RNA: GGGAGUUCUACAGUCCGACGAUCGUAUAUUAGAGGAAGGUCCCAGGAGCACCAUGGGGGUGCAUUUUCUCCUGCAAGCCGGUAGCCUUUGUCGGCAGCUAGCUGCAGCAAGGGCUCAGGGAUGGAGGGGGCUGAGCCUGGUGACAACAGAGGAUUGAGCAUCA
B13: chr7:141441981:141441982:+_ENSG00000106028_ENST00000265304|hu_mus|hu_hu_hu_mus_False|48_88 (ssRNA)
RNA: GGGAGUUCUACAGUCCGACGAUCCUCAUGUCUUACAAACUGACGAAGUACCUGUAACACAGGUCUUCGAAACAUGGCUUCUGUUUUCUUUUCUUACUAAUCUUUAGGCUUUUCCUAAAGGAAAGAAAGAAAAGAGAAAAAUGACAACAGAGGAUUGAGCAUCA
B14: chr17:56552419:56552420:-_ENSMUSG00000013236_ENSMUST00000086828|mus_mus|mus_mus_mus_hu_False|78_78 (ssRNA)
RNA: B5 RNA with C77G, C79G, A81U
B15: chr17:56552419:56552420:-_ENSMUSG00000013236_ENSMUST00000086828|mus_mus|mus_mus_mus_hu_False|48_78 (ssRNA)
RNA: B5 RNA with C77G, C79G, A81U, G88A, G92A, C93U, U94A, G95A
B16: chr17:56552419:56552420:-_ENSMUSG00000013236_ENSMUST00000086828|mus_mus|mus_mus_mus_hu_False|38_78 (ssRNA)
RNA: GGGAGUUCUACAGUCCGACGAUCAAAAAAUACACUAUUUAAAAAAAAUGAAAUGUCAGAAAAAGAAGUUACACUGAGAGUUUUAAAAGAAAGCUGGAAAAAAAAUGCAGCCCAGUGUCCCCAGGCUGCAGAGCGGGGAGGAGCCAACAGAGGAUUGAGCAUCA
B17: chr17:56552419:56552420:-_ENSMUSG00000013236_ENSMUST00000086828|mus_mus|mus_mus_mus_hu_False|18_78 (ssRNA)
RNA: GGGAGUUCUACAGUCCGACGAUCAAAAAAUACACUAUUUAAAAAAAAUGAAAUGUCAGAAAAAGAAGUUACACUGAGAGUUUUAAAAGAAAGCUGGAUUCUGGUCCCAGCCCAGUGGCAGGCAGGGGCAGAGCGGGGAGGAGCCAACAGAGGAUUGAGCAUCA
B18: chr4:153332861:153332862:-_ENSG00000109670_ENST00000281708|hu_mus|FALSE|FALSE (ssRNA)
RNA: GGGAGUUCUACAGUCCGACGAUCCUCCUCUUGAUGUCUCGCUUGCUGCUGUGGAUCCUCCUCAACCACGCGAUUCAUCUGUCCCUCAUCAACCUGGCUUGAGGAAGCAUUCCCUCUCAGAGAGCCUCCAGUUCGUCGUCUUUUCAACAGAGGAUUGAGCAUCA
B19: 46544062_46544572_2905_CDS_ENSG00000123200_ENST00000242848|human|control|control (ssRNA)
RNA: GGGAGUUCUACAGUCCGACGAUCUUCUUGAGGUCGUACAACUUGGCUCAAGAGUCUGUGUUUUUCAUUUUUAUCAUCUCCACUGUUGUAGGCAUCACUGUCCGGAGAAUGUUCACGCCGGCGCUUCGGGGACUGUCUAGGGCUCAACAGAGGAUUGAGCAUCA
B20: chr2:180329438:180329439:+_ENSMUSG00000049401_ENSMUST00000029087|mus_mus|FALSE|FALSE (ssRNA)
RNA: GGGAGUUCUACAGUCCGACGAUCCUCAGAGACACCCUGAGGAUCUGGCUCCCCUGGGACCUGCUCCUGCCUGUUCCCCUCCAACUUCCUCUUCUUGCUUUCUUUGGGACUCGGGGACUUAGCCUCAUGCCUUUGGUCCCCAUCCAACAGAGGAUUGAGCAUCA
B21: chr3:150289932:150289933:+_ENSG00000144895_ENST00000460851|hu_hu|hu_hu_hu_mus_False|18_28 (ssRNA)
RNA: GGGAGUUCUACAGUCCGACGAUCCUUGUAGUUUUUAACAUCCCAUACUUCCAUUUGUCCUCGAAGAUUUCCAAAUCCAGCCAGCACUAAUAUAUGUCCAUGAGGGCUAUAGUAGGCUGCAUUACGAGGACCAGUCCCAAAGUCCAACAGAGGAUUGAGCAUCA
B22: chr16:94664382:94664383:+_ENSMUSG00000040785_ENSMUST00000117648|mus_hu|FALSE|FALSE (ssRNA)
RNA: GGGAGUUCUACAGUCCGACGAUCAAAAGCUGGUGCUGAAGAUGAAUCUGACACUGGUUUAGACUUUACAUCUGGUUUAAAUUCCCUAGCAGCUGGAUUCAGUUGUAGUUUAACUCGUACAUACUCCCCUGCUUUUGAAAUUUCCAACAGAGGAUUGAGCAUCA

Each binder was assayed against T1, UNK ZnF1-3 (human, UniProt Q9C0B0 31-174) (assay: nsRBNS (natural sequence RNA bind-n-seq); RBNS binding buffer (assumed for nsRBNS): 25 mM Tris pH 7.5, 150 mM KCl, 3 mM MgCl2, 0.01% Triton X-100, 500 ug/ml BSA, 20 U/ml SUPERase-In, 4 C; UNK is unkempt and MSI1 is Musashi-1; names of the RNAs are library labels; protein concentration not given here; high values mean tight binding).
T1 sequence: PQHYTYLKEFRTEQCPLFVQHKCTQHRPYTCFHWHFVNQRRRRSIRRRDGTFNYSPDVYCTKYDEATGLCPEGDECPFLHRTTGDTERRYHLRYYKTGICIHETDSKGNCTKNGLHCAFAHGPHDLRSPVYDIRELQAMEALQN
B1 was tested, and the binding signal was 0.667 enrichment R. For B2, the binding signal was 0.452 enrichment R. B3 gave a binding signal of 0.594 enrichment R. B4 was tested, and the binding signal was 0.919 enrichment R. B5 showed a binding signal of 8.52 enrichment R. B6 was tested, and the binding signal was 8.48 enrichment R. B7 showed a binding signal of 12.6 enrichment R. Work on B8 yielded a binding signal of 3.68 enrichment R. B9 gave a binding signal of 0.778 enrichment R. Work on B10 yielded a binding signal of 0.885 enrichment R. B11 was tested, and the binding signal was 0.75 enrichment R. Work on B12 yielded a binding signal of 1.08 enrichment R. Work on B13 yielded a binding signal of 0.351 enrichment R. Work on B14 yielded a binding signal of 4.51 enrichment R. With B15 the binding signal was 9.32 enrichment R. In the case of B16, the binding signal is reported as 9.26 enrichment R. With B17 the binding signal was 3.82 enrichment R. B18 was tested, and the binding signal was 0.439 enrichment R. B19 gave a binding signal of 0.885 enrichment R. B20 gave a binding signal of 0.716 enrichment R. B21 was tested, and the binding signal was 0.862 enrichment R. B22 showed a binding signal of 1 enrichment R.
